Screens as filed in PubChem BioAssay.
TDP1 cell noCPT – qHTS for Inhibitors of human tyrosyl-DNA phosphodiesterase 1 (TDP1): qHTS in cells in absence of CPT; DT40 Tdp1-/- hTDP1 cells, no CPT, ATP luminescence, 48 h; 15% of 420,000 active; Potency, µM (doses to about 46.2 µM), most hits filed as inhibitors; AID 686978, 2013; note: nearly all actives have a fitted effect of over 55% in size
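Camptothecin absent (DMSO only). Human TDP1-complemented DT40 knockout cells, 400 cells/well, 37 °C for minimum 48 hr; ATP measured via CellTiter-Glo, 30 min dark incubation, luminescence.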
RORg inh – inhibitors of mouse ROR gamma transcriptional activity | Drosophila S2 Gal4-RORgamma UAS-luciferase reporter, 20 h | AID 2551 | Potency, µM (top dose mostly 53.6 µM), actives largely listed as inhibitors | 5.4% of 310,000 active; note: nearly all actives have a fitted effect of over 60% in size
Target sequence (P51450 whole entry, looked up, the tested form may be a part): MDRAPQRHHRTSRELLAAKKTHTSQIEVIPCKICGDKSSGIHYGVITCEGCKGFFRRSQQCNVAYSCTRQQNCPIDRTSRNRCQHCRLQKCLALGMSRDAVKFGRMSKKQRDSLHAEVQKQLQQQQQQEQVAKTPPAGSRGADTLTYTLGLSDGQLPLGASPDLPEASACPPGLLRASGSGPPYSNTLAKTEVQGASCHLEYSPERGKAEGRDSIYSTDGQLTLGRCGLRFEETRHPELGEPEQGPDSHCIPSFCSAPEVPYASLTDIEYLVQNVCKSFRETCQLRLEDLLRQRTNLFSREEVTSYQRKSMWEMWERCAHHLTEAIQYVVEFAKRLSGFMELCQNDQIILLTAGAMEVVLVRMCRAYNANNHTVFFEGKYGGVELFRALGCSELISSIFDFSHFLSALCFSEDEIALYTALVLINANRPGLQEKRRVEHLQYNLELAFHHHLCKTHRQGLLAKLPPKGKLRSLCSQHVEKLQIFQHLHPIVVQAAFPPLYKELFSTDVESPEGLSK
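Drosophila S2 cells stably expressing Gal4-DBD/mouse RORγ fusion under metallothionein promoter plus UAS-luciferase; compound 1 h, then 700 uM CuSO4 induction for 20 h at ambient temperature; inhibition read as reduced luminescence.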
VP16 counter – inhibits Gal4-VP16 luciferase reporter, ROR gamma counter-screen | Drosophila S2 Gal4-VP16 UAS-luciferase, luminescence, 20 h | Potency, µM (highest dose often 53.6 µM), hits mostly inhibitors | 3.5% of 310,000 active | AID 2546;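 note: Gal4-VP16 expression switched on by copper sulfate through the metallothionein promoter; nearly all actives have a fitted effect of over 50% in size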
IL-1B inflam inh – blocks inflammasome-driven IL-1 beta release; THP-1 LPS/ATP IL-1B secretion, AlphaLISA, 16 h; hits give low values; activity change, % at 57.5 µM; 4.7% of 360,000 active; in the data active = activity change below about -50%; inconclusive = mostly about -30% to -49%
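THP-1 cells pretreated 1 hr with compounds (up to 57.5 uM final), then stimulated with LPS (250 ng/mL final) plus ATP (1.25 mM final); secreted IL-1B measured by AlphaLISA after 16 hr, decreased signal indicating inhibition.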
LDHA block – blocks human lactate dehydrogenase A | 0.15% of 480,000 active | purified LDHA, NADH/diaphorase-resazurin fluorescence; hits give low values | AID 1347041 | activity change, % (values are at about 110 or 230 µM); in the data active = activity change below about -30%; inconclusive = mostly about -25% to -30%
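LDH5 2 nM; NADH 0.06 mM, pyruvate 0.2 mM; 200 mM Tris pH 7.4, EDTA, Tween-20; 5 min RT. Detection: diaphorase 0.133 mg/mL + resazurin 37 µM, fluorescence ex540/em590 at 0 and 20 min; normalized to enzyme-free and DMSO wells.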
DT40 TDP1 CPT – DT40-hTDP1 cell growth loss with CPT; chicken DT40 Tdp1-/-;hTDP1 cells + 20 nM CPT, ATP luminescence, 48 h; Potency, µM (top dose mostly 46.2 µM), hits mostly inhibitors; 12% of 420,000 active; note: nearly all actives have a fitted effect of over 55% in size
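Chicken DT40 Tdp1-/- cells complemented with human TDP1, 400 cells/well, exposed to compounds plus 20 nM camptothecin for at least 48 h at 37 C; viability read as ATP content by CellTiter-Glo luminescence.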
Hits are given with their value; – = inactive; ? = inconclusive; · = no result given; [ ] = remark or other dose. Hits are enriched below; roughly 18% of the tested compounds scored in any of these assays. Unless noted, calls come from the whole dose curve; as a rule, active = well fitted curve in the direction sought with a large enough effect; inconclusive = small, poorly fitted or top-dose-only effect, or another doubt; inactive = no such curve, though single readings can be large; an effect the other way counts as inactive or inconclusive.

SMILES	TDP1 cell noCPT	RORg inh	VP16 counter	IL-1B inflam inh	LDHA block	DT40 TDP1 CPT
O=C(Cc1ccc(F)cc1)N(Cc1ccco1)C1CC1	·	·	·	·	–	·
CCCn1nnnc1NC(=O)c1cccs1	?	0.89µM	2.8µM	–	–	?
CCCCCCNC(=O)c1cn(CC)c2cc(N3CCN(C)CC3)c(F)cc2c1=O	25.9µM	11.2µM	12.6µM	-55.0	–	20.6µM
COc1ccccc1N1CCN(CC(O)COCc2cccs2)CC1 (stereo unspecified)	–	–	–	–	–	–
COc1ccc(OC)c(NC(=O)C(=O)c2cn(CC(=O)N3CCOCC3)c3ccccc23)c1	·	·	·	·	–	·
CCOC(=O)c1cnn(-c2cc(C)nc3c(-c4ccc(F)cc4)c(CC)nn23)c1N	·	·	·	·	–	·
Cc1cc(C)nc(/N=c2/ssnc2Cl)c1	9.2µM	20µM	?	-100.7	–	7.31µM
CCOc1ccc(CCNC(=O)c2cc3c(=O)[nH]c4ccc(C)cc4c3s2)cc1OCC	18.4µM	·	·	·	–	4.11µM
CCc1nc2c(OCC(=O)C(C)(C)C)cccn2c1N(C)C(=O)C1CC1	–	·	·	–	–	–
O=C(/C=C/c1cccc2ccccc12)c1ccncc1	14.6µM	–	8.91µM	-82.5	–	20.6µM
Cc1nn(C)c(Cl)c1C=O	·	·	·	·	–	·
COc1ccc(-c2csc(C(C)(O)c3cccnc3)n2)cc1 (stereo unspecified)	21µM	·	·	-65	–	16µM
Fc1ccc(-c2cc(C(F)(F)F)nc(NCc3ccccc3)n2)cc1	?	·	·	·	–	?
CC(C)(C)C1CCc2onc(C(=O)N3CCCC3)c2C1 (stereo unspecified)	·	·	·	·	–	·
O=C(CCC(=O)N1CCSc2ccccc21)NCc1cccc(Br)c1	–	–	–	–	–	–
O=C(OCc1cccc(F)c1)c1ccc(Cl)c(S(=O)(=O)N2CCCC2)c1	·	·	·	·	–	·
Cn1cccc1-c1nc2ccc(NC(=O)c3cccs3)cc2[nH]1	15.8µM	?	–	?	–	?
Fc1ccc(-c2cnc3n2CCCCC3)cc1	?	11.2µM	–	–	–	–
CCCCCCCCN1C(=O)[C@H](CC(=O)NCc2ccc(C)o2)C[C@@]2(C(=O)OC)CCCCC=C12	20.6µM	·	·	-53.9	–	?
O=C(C1CCN(c2nc(-c3ccccc3)nc3c2CCC3)CC1)N1CCCC1	?	·	·	–	–	?
CCC(C)NC(=O)CCNC(=O)c1cc2ccc(OC)cc2nc1C (stereo unspecified)	·	·	·	·	–	·
COc1cc(-c2nc(-c3cccc(Br)c3)no2)cc(OC)c1OC	·	·	·	·	–	·
COc1cc(C2C3=C(CC(C)(C)CC3=O)OC3=C2C(=O)CC(C)(C)C3)ccc1OS(=O)(=O)c1ccc(C)cc1	·	·	·	·	–	·
CCN1CCCC1CN(Cc1cc2ccc(C)c(C)c2[nH]c1=O)C(=O)Nc1ccccc1OC (stereo unspecified)	?	–	–	?	–	18.4µM
CCc1nc2ccc(C(=O)Nc3ncccc3O)cc2nc1CC	·	·	·	·	–	·
SMILES	TDP1 cell noCPT	RORg inh	VP16 counter	IL-1B inflam inh	LDHA block	DT40 TDP1 CPT
C=C(C(=O)c1ccccc1)C(NC(C)(C)C)c1ccccc1 (stereo unspecified)	2.3µM	·	·	-101	–	2.1µM
COc1ccc(OC)c(Nc2sc(C(=O)c3ccccc3)c(N)c2S(=O)(=O)c2ccccc2)c1	?	·	·	·	–	–
O=C(CCc1ncc(-c2ccccc2Cl)o1)N1CCN(S(=O)(=O)c2ccccc2Cl)CC1	·	·	·	·	–	·
CSCCC(c1nc2ccccc2[nH]1)n1c(C)nc2ccccc21 (stereo unspecified)	–	·	·	–	–	–
COc1ccc(C(=O)c2cn(CC(=O)Nc3ccc4c(c3)OCCO4)c3ccc(OC)cc3c2=O)cc1	?	·	·	·	–	21µM
CCCCC(=O)NNC(=S)NC(=O)c1ccc(C)cc1	?	4.5µM	18µM	–	–	–
COC(=O)CNC(c1ccccc1Cl)c1cc(Br)ccc1NS(=O)(=O)c1ccc(C)cc1 (stereo unspecified)	16.4µM	–	–	–	–	?
O=C(COC(=O)COc1ccc(C2SCCCS2)cc1)Nc1ccc(F)c(F)c1	·	·	·	·	–	·
Cc1ccsc1C(=O)N(c1nc2ccccc2s1)c1c(C)cccc1C	23µM	–	–	–	–	?
COc1ccc(OCCOC(=O)C(C)NS(=O)(=O)c2ccc(NC(C)=O)cc2)cc1 (stereo unspecified)	?	·	·	-77	–	–
NC(=O)C1CCN(c2nc(-c3cccs3)nc3ccccc23)CC1	·	·	·	·	–	·
Cc1ncsc1CCOC(=O)c1ccc(N2CCOCC2)c([N+](=O)[O-])c1	–	?	4µM	–	–	–
COc1ccc(C(=O)NC(=S)Nc2ccc(Cl)c(C(=O)O)c2)cc1	–	–	?	–	–	–
Cc1cc(Cl)ccc1OCC(=O)OCC(=O)Nc1ccccc1Br	·	·	·	·	–	·
